Several values for one entry are separate records, joined by “and”; a condition that tells them apart may be missing. Identical values can stand only once. Screen size: about 5,500 compounds; about 2,000 (36%) were called active. About 18% were inconclusive and are not listed. Rule as the data show it: active = normalized growth mostly below about 0.91 (no sharp cut-off); inconclusive = no clear call, values can overlap the other calls; inactive = mostly above about 0.92. Some of the results follow.
Assay: chemical genetic growth profiling, strain panel (AID 1159580);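 also: tested at 20 µM; growth read once vehicle control cultures reached saturation at 30 °C; 1 = growth at the plate median or of vehicle wells; lower values mean less growth of the strain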
Details: S. cerevisiae deletion strains, growth OD

Measured: normalized growth

CCCc1nc2c(C)cc(-c3nc4ccccc4n3C)cc2n1Cc1ccc(-c2ccccc2C(=O)O)cc1
inactive: locus YAL013W, strain DEP1, hits give low values 1.01 | locus YAL021C, strain ccr4, hits give low values 1.02 | locus YAL026C, strain drs2, hits give low values 1 | locus YAL030W, strain snc1, hits give low values 1.01 | locus YBL061C, strain skt5, hits give low values 1.01 | locus YBR009C, strain hhf1, hits give low values 1.01 | locus YBR021W, strain FUR4, hits give low values 0.992 | locus YBR023C, strain chs3, hits give low values 1.01 | locus YBR171W, strain sec66, hits give low values 1.02 | locus YBR229C, strain ROT2, hits give low values 1 | locus YBR231C, strain swc5, hits give low values 1.02 | locus YBR279W, strain paf1, hits give low values 1.01 | locus YCL011C, strain gbp2, hits give low values 1.01 | locus YCL016C, strain dcc1, hits give low values 1 | locus YCL029C, strain bik1, hits give low values 1.01 | locus YCL069W, strain vba3, hits give low values 1.02 | locus YCR088W, strain abp1, hits give low values 1.02 | locus YDL005C, strain med2, hits give low values 1.02 | locus YDL035C, strain GPR1, hits give low values 0.98 | locus YDL040C, strain nat1, hits give low values 1.01 | locus YDL074C, strain BRE1, hits give low values 0.997 | locus YDL101C, strain DUN1, hits give low values 0.999 | locus YDL134C, strain PPH21, hits give low values 1 | locus YDL185W, strain tfp1, hits give low values 1.01 | locus YDL192W, strain arf1, hits give low values 1.02 | locus YDR001C, strain nth1, hits give low values 1.02 | locus YDR069C, strain doa4, hits give low values 1.03 | locus YDR101C, strain arx1, hits give low values 0.989 | locus YDR137W, strain rgp1, hits give low values 0.975 | locus YDR150W, strain NUM1, hits give low values 1.01 | locus YDR159W, strain sac3, hits give low values 0.978 | locus YDR162C, strain NBP2, hits give low values 1.01 | locus YDR195W, strain ref2 1.06 | locus YDR297W, strain sur2, hits give low values 1.01 | locus YDR318W, strain mcm21, hits give low values 1 | locus YDR334W, strain swr1, hits give low values 1.02 | locus YDR335W, strain msn5, hits give low values 1.03 | locus YDR388W, hits give low values 1.02 | locus YDR392W, strain spt3, hits give low values 0.829 | locus YDR502C, strain sam2, hits give low values 1 | locus YEL003W, strain gim4, hits give low values 1.02 | locus YEL037C, strain rad23, hits give low values 1.02 | locus YEL061C, strain CIN8 (second series), hits give low values 1.02 | locus YEL061C, strain CIN8, hits give low values 1.01 | locus YER015W, strain faa2, hits give low values 1.01 | locus YER016W, strain bim1, hits give low values 1.01 | locus YER110C, hits give low values 1.02 | locus YER111C, strain swi4, hits give low values 1.01 | locus YER155C, strain BEM2 (second series), hits give low values 0.926 | locus YER155C, strain BEM2, hits give low values 1 | locus YER167W, strain BCK2, hits give low values 0.998 | locus YFR010W, strain ubp6, hits give low values 1.03 | locus YGL078C, strain dbp3, hits give low values 1.01 | locus YGL086W, strain mad1, hits give low values 0.988 | locus YGL167C, strain pmr1, hits give low values 1.02 | locus YGL173C, strain kem1, hits give low values 1.01 | locus YGL227W, strain vid30, hits give low values 1.01 | locus YGL240W, strain doc1, hits give low values 1.01 | locus YGL248W, strain PDE1, hits give low values 0.994 | locus YGL253W, strain hxk2, hits give low values 1.03 | locus YGR078C, strain PAC10, hits give low values 0.997 | locus YGR135W, strain pre9, hits give low values 1.04 | locus YGR229C, strain SMI1, hits give low values 1.01 | locus YGR252W, strain gcn5, hits give low values 0.994 | locus YHR013C, strain ard1, hits give low values 1.04 | locus YHR027C, strain rpn1, hits give low values 1.01 | locus YHR030C, strain SLT2, hits give low values 1 and 0.973 | locus YHR079C, strain IRE1 (second series), hits give low values 0.997 | locus YHR079C, strain IRE1, hits give low values 0.967 | locus YHR094C, strain hxt1, hits give low values 1.01 | locus YHR129C, strain ARP1, hits give low values 0.996 | locus YHR142W, strain chs7, hits give low values 1.03 | locus YHR200W, strain rpn10, hits give low values 1 | locus YIL066C, strain RNR3, hits give low values 0.997 | locus YIL073C, strain SPO22, hits give low values 1.08 | locus YIL125W, strain kgd1, hits give low values 1 | locus YIR030C, strain dcg1, hits give low values 1.01 | locus YJL092W, strain hpr5, hits give low values 1.01 | locus YJL095W, strain BCK1 (second series), hits give low values 1 | locus YJL095W, strain BCK1, hits give low values 0.989 and 0.986 | locus YJL115W, strain asf1, hits give low values 1.01 | locus YJL129C, strain trk1, hits give low values 0.956 | locus YJL134W, strain LCB3, hits give low values 1 | locus YJL154C, strain vps35, hits give low values 1.01 | locus YJL164C, strain tpk1, hits give low values 1 | locus YJL166W, strain qcr8, hits give low values 1.01 | locus YJL168C, strain set2, hits give low values 1 | locus YJL187C, strain SWE1 (second series), hits give low values 0.995 | locus YJL187C, strain SWE1, hits give low values 1.01

— PubChem BioAssay AID1159580 (chemical genetic matrix, 2015)
